Measured values taken from PubChem BioAssay (NCI).
About 83,000 compounds went through this panel and 20% of them were active in at least one assay; those are over-represented in the sample as a whole.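 The endpoint reported here, percent growth, reads 100 for growth as untreated, 0 for no net growth and -100 for all cells dead.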 Active and inactive are the calls of the source. Rule for the calls: active = growth percent below 10; inactive = the rest.

Experiments:
Test in all cases: NCI-60 one-dose screen, 48 h (100 = growth as untreated, 0 = no growth, -100 = all killed)
Details in all cases: 10 µM
786-0 renal = system: 786-0 renal
MALME-3M melanoma = system: MALME-3M melanoma
UACC-257 melanoma = system: UACC-257 melanoma
SN12C renal = system: SN12C renal
TK-10 renal = system: TK-10 renal
ACHN renal = system: ACHN renal
CAKI-1 renal = system: CAKI-1 renal
A498 renal = system: A498 renal
RPMI-8226 leukemia = system: RPMI-8226 leukemia
OVCAR-8 ovarian = system: OVCAR-8 ovarian
OVCAR-5 ovarian = system: OVCAR-5 ovarian
SK-OV-3 ovarian = system: SK-OV-3 ovarian
IGROV1 ovarian = system: IGROV1 ovarian
OVCAR-3 ovarian = system: OVCAR-3 ovarian
NCI/ADR-RES ovarian = system: NCI/ADR-RES ovarian
T-47D breast = system: T-47D breast
BT-549 breast = system: BT-549 breast
MDA-MB-435 melanoma = system: MDA-MB-435 melanoma
MCF7 breast = system: MCF7 breast
HCT-116 colon = system: HCT-116 colon

Measured: growth

O=C(/C=C/c1ccc(Cl)cc1Cl)c1nc2ccccc2n1Cc1ccc(Br)cc1
inactive: 786-0 renal 32.6% | MALME-3M melanoma 84% | UACC-257 melanoma 84.4% | SN12C renal 75.7% | TK-10 renal 99.8% | ACHN renal 71.3% | CAKI-1 renal 65.1% | A498 renal 103% | OVCAR-8 ovarian 80.6% | OVCAR-5 ovarian 98% | SK-OV-3 ovarian 92.9% | IGROV1 ovarian 68.4% | OVCAR-3 ovarian 68.4% | NCI/ADR-RES ovarian 82.1% | T-47D breast 44.4% | BT-549 breast 59.2% | MDA-MB-435 melanoma 79.2% | MCF7 breast 17.1% | HCT-116 colon 25.8%
active: RPMI-8226 leukemia 2.18%

O=C(/C=C/c1ccco1)c1nc2ccccc2n1Cc1ccc(Br)cc1
inactive: 786-0 renal 23% | MALME-3M melanoma 44.2% | UACC-257 melanoma 36.9% | SN12C renal 43.4% | TK-10 renal 77.1% | ACHN renal 48.7% | CAKI-1 renal 47.5% | A498 renal 105% | OVCAR-8 ovarian 46.7% | OVCAR-5 ovarian 57% | SK-OV-3 ovarian 103% | IGROV1 ovarian 31.6% | OVCAR-3 ovarian 22% | NCI/ADR-RES ovarian 25.7% | MDA-MB-435 melanoma 15.2%
active: RPMI-8226 leukemia -5.78% | T-47D breast 4.25% | BT-549 breast 6.02% | MCF7 breast 2.72% | HCT-116 colon 8.16%

CC12OOC(C)(OO1)C2CCC(=O)NCCNc1ccnc2cc(Cl)ccc12 (stereo not given)
inactive: 786-0 renal 107% | MALME-3M melanoma 89.7% | UACC-257 melanoma 112% | SN12C renal 99.4% | TK-10 renal 121% | ACHN renal 97% | CAKI-1 renal 78.2% | A498 renal 106% | RPMI-8226 leukemia 78.8% | OVCAR-8 ovarian 97.6% | OVCAR-5 ovarian 102% | SK-OV-3 ovarian 91.2% | IGROV1 ovarian 89.2% | OVCAR-3 ovarian 97.3% | NCI/ADR-RES ovarian 98.3% | T-47D breast 80.8% | BT-549 breast 106% | MDA-MB-435 melanoma 97.7% | MCF7 breast 82.3% | HCT-116 colon 100%

Cc1c2oc3c(C)ccc(C(=O)N[C@@H]4C(=O)N[C@H](C(C)C)C(=O)N5CCC[C@H]5C(=O)N(C)CC(=O)N(C)[C@@H](C(C)C)C(=O)OC4C)c3nc-2c(C(=O)N[C@@H]2C(=O)N[C@H](C(C)C)C(=O)N3CC(=O)C[C@H]3C(=O)N(C)CC(=O)N(C)[C@@H](C(C)C)C(=O)OC2C)c(N)c1=O (stereo not given in full)
inactive: 786-0 renal 19% | IGROV1 ovarian 17% | HCT-116 colon 22.3%
active: MALME-3M melanoma -14.5% | UACC-257 melanoma -28% | SN12C renal 6.6% | TK-10 renal 5.82% | ACHN renal 2.84% | CAKI-1 renal 8.23% | A498 renal -68.7% | RPMI-8226 leukemia -13.1% | OVCAR-8 ovarian 0.349% | OVCAR-5 ovarian 5.55% | SK-OV-3 ovarian 7.97% | OVCAR-3 ovarian 6.77% | NCI/ADR-RES ovarian 4.49% | T-47D breast -5% | BT-549 breast -9.76% | MDA-MB-435 melanoma -66.1% | MCF7 breast 1.42%

CC(=C\C(=O)Oc1ccc2c3c1OC1C(O)CCC4(O)C(C2)N(CC2CCC2)CCC314)/C=C1\CCCc2ccccc21 (stereo not given)
inactive: 786-0 renal 45.1% | MALME-3M melanoma 34.6% | SN12C renal 60.9% | TK-10 renal 65.2% | ACHN renal 84.9% | CAKI-1 renal 41.7% | A498 renal 125% | RPMI-8226 leukemia 30.1% | OVCAR-8 ovarian 76.9% | OVCAR-5 ovarian 72.1% | SK-OV-3 ovarian 80.9% | IGROV1 ovarian 67.1% | OVCAR-3 ovarian 77.2% | NCI/ADR-RES ovarian 63.8% | T-47D breast 24.4% | BT-549 breast 58.7% | MDA-MB-435 melanoma 61.8% | MCF7 breast 35.3% | HCT-116 colon 28.6%
active: UACC-257 melanoma -36.8%

C=CC[Se]C(=O)c1ccc(C(=O)[Se]CC=C)s1
active: 786-0 renal -96.3% | MALME-3M melanoma -47.7% | UACC-257 melanoma -78.4% | SN12C renal -55.8% | TK-10 renal -80% | ACHN renal -45.6% | CAKI-1 renal -83.9% | A498 renal -5.42% | RPMI-8226 leukemia -26.8% | OVCAR-8 ovarian -80.5% | OVCAR-5 ovarian -61.8% | SK-OV-3 ovarian -95.2% | IGROV1 ovarian -78.9% | OVCAR-3 ovarian -92.9% | NCI/ADR-RES ovarian -23.1% | T-47D breast -40.4% | BT-549 breast -92.3% | MDA-MB-435 melanoma -82.8% | MCF7 breast -55.4% | HCT-116 colon -77.9%

COc1cc(OC)c(S(=O)(=O)N(CCCl)CCCl)cc1C(=O)/C=C/c1ccc(C)cc1
inactive: 786-0 renal 14.2% | MALME-3M melanoma 83.5% | UACC-257 melanoma 90% | SN12C renal 53.6% | TK-10 renal 106% | ACHN renal 64.9% | CAKI-1 renal 65.3% | A498 renal 110% | RPMI-8226 leukemia 59.9% | OVCAR-8 ovarian 54.2% | OVCAR-5 ovarian 91.7% | SK-OV-3 ovarian 74.5% | IGROV1 ovarian 86.8% | OVCAR-3 ovarian 112% | NCI/ADR-RES ovarian 63.2% | T-47D breast 88% | BT-549 breast 93.8% | MDA-MB-435 melanoma 79.5% | MCF7 breast 63.6% | HCT-116 colon 58%
